# PubChem BioAssay (NCATS)
# Inconclusive results are not listed. Values without a mark were called inactive. Activity calls are given as the source filed them. Calls come from the whole dose curve; as a rule, active = well fitted inhibition curve with a large enough effect; inconclusive = small, poorly fitted or top-dose-only effect; inactive = flat fitted curve, though single readings scatter.
# Tested on: Zika virus NS2B-NS3 protease
# Assay: Primary screen GU AMC qHTS for Zika virus inhibitors (AID 1347154); note: nearly all actives have a fitted effect of over 70% in size;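 for activity change, negative = inhibition: 0% = no-inhibitor control and -100% = no-enzyme control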
# Settings: Zika NS2B-NS3 unlinked protease, AMC fluorogenic substrate; series mostly up to 54.1 µM; activity change, negative = inhibition: at the top concentration
# In short: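 Unlinked Zika NS2B hydrophilic domain–NS3 protease complex at 25 nM in 10 mM Tris-HCl pH 8.0, 0.01% Tween 20, with an AMC peptide substrate. Fluorescence change (340/450 nm) over 15 min at room temperature, normalized to controls, fitted to 4-parameter Hill.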
# Potency is the fitted concentration of half-maximal effect.
SMILES,Potency,"activity change, negative = inhibition"
Cc1nccc2c1[nH]c1ccccc12,26.7 µM (active),
CC(C)(O)C(=O)Nc1ccc([N+](=O)[O-])c(C(F)(F)F)c1,,6.95%
COC1=CC(C)=C[C@@H](C)[C@@H](O)[C@@H](C)CC(C)=CC=C[C@H](OC)[C@H]([C@@H](C)[C@@H](O)[C@H](C)[C@@]2(O)C[C@@H](O)[C@H](C)[C@@H](C(C)C)O2)OC1=O,,-0.984%
N=c1c2c(-c3ccccc3)c(-c3ccccc3)n(Cc3ccccc3)c2ncn1C1CCC(O)CC1 (stereo not drawn),,5.9%
Cc1ccc(Cl)c(O)c1,,1.71%
O=C(O)COc1ccccc1,,-0.332%
CCCCCCCCCC(CC)c1ccc(S(=O)(=O)O)cc1 (stereo not drawn),11.7 µM (active),
CCO/N=C(\CC)C1=C(O)CC(c2c(C)cc(C)cc2C)CC1=O (stereo not drawn),,-4.17% [at 104 µM]
CC(C)(C)C(O)C(Oc1ccc(Cl)cc1)n1cncn1 (stereo not drawn),,1.18% [at 104 µM]
C[C@]12CCC(=O)C(O)=C1CC[C@@H]1[C@H]3CCC(=O)[C@@]3(C)CC[C@@H]12,,-7.44%
C=CCON=C(C[C@H]1O[C@@H]2O[C@]3(C)CC[C@@H]4[C@H](C)CC[C@@H]([C@H]1C)[C@@]24OO3)[C@H]1O[C@@H]2O[C@]3(C)CC[C@H]4[C@H](C)CC[C@@H]([C@@H]1C)[C@@]24OO3,,-8.1%
ClC1=C(Cl)[C@]2(Cl)[C@@H]3[C@@H]4C[C@@H]([C@H]5O[C@@H]45)[C@@H]3[C@@]1(Cl)C2(Cl)Cl,,-12.5% [at 104 µM]
CC(C)N[C@@H]1CCn2c(=O)[nH]c3cccc(c32)[C@@H]1O,,-1.54%
Oc1ccc2c3c1O[C@H]1[C@@H](O)C=C[C@H]4[C@@H](C2)NCC[C@@]341,,1.57% [at 104 µM]
CC[N+]1(CCOC(=O)C(O)(c2ccccc2)c2ccccc2)CCCCC1,,3.74%
C[C@]12CC[C@H](O)CC1=CC[C@H]1[C@H]3CCC(=O)[C@@]3(C)CC[C@@H]12,,1.11%
CCOC(=O)c1c(C(C#N)=CN)c2ccc(Cl)c(Cl)c2n1C,,5.22%

SMILES,Potency,"activity change, negative = inhibition"
CCCCOC(=O)c1ccccc1C(=O)OCc1ccccc1,,-8.12% [at 104 µM]
COc1nn(CSP(=S)(OC)OC)c(=O)s1,,2.6% [at 104 µM]
CC[C@@H]1[C@@H](C)O[C@@](O)([C@@H](C)[C@H](O)[C@H](C)[C@H]2OC(=O)C=CC=C[C@@H](C)[C@@H]([C@@H](C)[C@@H](O)[C@H](C)[C@@]3(O)C[C@H](O[C@H]4C[C@H](O)[C@H](O)[C@H](C)O4)[C@H](CC)[C@@H](C)O3)OC(=O)C=CC=C[C@@H]2C)C[C@H]1O[C@H]1C[C@H](O)[C@H](O)[C@H](C)O1,,16.1%
C=C[C@@H]1CN2CCC1C[C@@H]2[C@@H](O)c1ccnc2ccccc12 (stereo partly drawn),,-11.8%
C=C[C@@H]1CN2CCC1C[C@H]2[C@H](O)c1ccnc2ccccc12 (stereo partly drawn),,-5.26%
CO/C=C(/C(=O)OC)c1ccccc1Oc1cc(Oc2ccccc2C#N)ncn1,,1.19% [at 104 µM]
O=C(Nc1ccccc1-c1ccc(Cl)cc1)c1cccnc1Cl,,-2.22% [at 104 µM]
Fc1cc(Br)ccc1CBr,,0.795%
c1ccc2c(CN3CCNCC3)cccc2c1,,4.48%
CC[C@H]1C=CC=CC[C@@H](C)[C@H](O)[C@@](C)(O)C(=O)[C@@H](C)[C@H](O)[C@@H](C)C(=O)[C@@H](C)[C@H](O)[C@@H](C)C=CC(=O)O[C@@H]2[C@@H](C)[C@H](CC1)O[C@]1(CC[C@H](C)[C@H](C[C@@H](C)O)O1)[C@H]2C,,-5.25%
NC1=NC(=O)N2CC12 (stereo not drawn),,17.3%
C[C@]12Cc3cn[nH]c3C[C@@H]1CC[C@@H]1[C@H]2CC[C@@]2(C)[C@H]1CC[C@]2(C)O,,-4.34%
CCOP(=O)(OCC)C(C)NC(=O)N(CCCl)N=O (stereo not drawn),,12.6%
COc1ccc(C(c2ccc(OC)cc2)C(Cl)(Cl)Cl)cc1,,-8.26% [at 104 µM]
O=S(=O)(O)C(F)(F)C(F)(F)C(F)(F)C(F)(F)F,,1.57% [at 104 µM]
Cc1cc(O)ccc1Cl,,-0.786%
